Assay results from PubChem BioAssay (Tox21).
Values joined by “and” are separate entries in the source; they are usually repeats but may differ in a detail not shown here. Equal entries are not always repeated. Inconclusive results are not listed. Entries that show only a call come without a potency. More than one record can exist for a structure, and the calls need not agree. Active and inactive are the calls of the source. Unless noted, calls come from the whole dose curve.

Experiments:
[1] = Nuclear factor erythroid 2-related factor 2/antioxidant responsive element (Nrf2/ARE) small molecule agonists: qHTS cell viability counter screen in human keratinocytes (AID 1919968; active = well fitted curve in the direction sought with a large enough effect in the repeat runs; an effect the other way counts as inactive or inconclusive; note: nearly all actives have a fitted effect of over 55% in size; note: potency is the fitted concentration of half-maximal effect)
Summary of the method: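 HaCaT ARE reporter line, 1,500 cells/well; 5 h settle, 37 C/5% CO2; cpd in DMSO pinned; 23 h exposure; CellTiter-Fluor, 1 h; fluorescence.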

[2] = Nuclear factor erythroid 2-related factor 2/antioxidant responsive element (Nrf2/ARE) small molecule agonists: luciferase reporter gene qHTS assay in human keratinocytes (AID 1919969); note: nearly all actives have a fitted effect of over 35% in size; note: potency is the fitted concentration of half-maximal effect
[3] = biological target: Gonadotropin-releasing hormone receptor (Homo sapiens) (UniProt P30968); test: Human gonadotropin-releasing hormone receptor (GnRHR) small molecule agonists, calcium flux assay in GnRHR-HEK293 cells (AID 1920063); note: nearly all actives have a fitted effect of over 35% in size
Gonadotropin-releasing hormone receptor (Homo sapiens), sequence (P30968 whole entry, looked up): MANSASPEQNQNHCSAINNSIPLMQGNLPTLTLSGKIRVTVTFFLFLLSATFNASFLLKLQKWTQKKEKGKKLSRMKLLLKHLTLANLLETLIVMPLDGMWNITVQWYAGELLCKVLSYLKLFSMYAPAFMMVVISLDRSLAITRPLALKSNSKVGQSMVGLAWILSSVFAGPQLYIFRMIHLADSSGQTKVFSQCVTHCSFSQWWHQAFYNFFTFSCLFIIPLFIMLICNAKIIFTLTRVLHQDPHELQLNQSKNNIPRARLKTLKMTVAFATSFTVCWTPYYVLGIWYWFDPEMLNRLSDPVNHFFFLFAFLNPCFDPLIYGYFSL
Summary of the method: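 GnRHR-HEK293, 1500 cells/well, 18 h 37 C/5% CO2; Ca dye 1 h 37 C; cpd pinned (DMSO), agonist mode; kinetic FL 480/540, 3 min, 1 s reads; 15 conc, n=3.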

[4] = biological target: KiSS-1 receptor (Homo sapiens) (UniProt Q969F8); test: Human kisspeptin (KISS1R) small molecule agonists, calcium flux assay in KISS1R-HEK293 cells (AID 1920064; active = well fitted curve in the direction sought with a large enough effect in the repeat runs; an effect the other way counts as inactive or inconclusive)
KiSS-1 receptor (Homo sapiens), sequence (Q969F8 whole entry, looked up): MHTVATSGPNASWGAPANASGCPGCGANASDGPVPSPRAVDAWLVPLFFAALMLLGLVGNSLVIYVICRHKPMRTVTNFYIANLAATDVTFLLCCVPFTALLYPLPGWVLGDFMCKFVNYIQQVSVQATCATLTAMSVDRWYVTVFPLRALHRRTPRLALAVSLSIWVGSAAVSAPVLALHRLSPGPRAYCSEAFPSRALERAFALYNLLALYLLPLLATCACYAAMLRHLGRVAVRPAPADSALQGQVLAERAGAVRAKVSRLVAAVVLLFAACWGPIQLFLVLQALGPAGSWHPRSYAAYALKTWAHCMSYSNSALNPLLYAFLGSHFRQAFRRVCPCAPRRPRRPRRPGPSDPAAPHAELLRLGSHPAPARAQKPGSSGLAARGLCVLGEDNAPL
Summary of the method: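 Stable human KISS1R HEK293 line; 18 h plating, 37 C/5% CO2; calcium dye 1 h 37 C; compound pin transfer; kinetic fluorescence Ex/Em 480/540, 3 min.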

[5] = G protein-coupled receptor (GPCR) small molecule agonists, calcium flux assay: HEK293 wild type cell line counter screen (AID 1920065)
Summary of the method: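 Kinetic fluorescence at Ex/Em 480/540, recorded every second over 3 min, served as the read-out after compound addition. Each compound was tested at 15 concentrations in triplicate on cells pre-loaded with calcium dye for 1 h.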

[6] = p53 small molecule agonists, cell-based qHTS assay with human liver microsomes (AID 1963577)
Summary of the method: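 p53RE-bla reporter cells were pre-incubated 5 h at 37 C, then treated with compounds plus human liver microsomes (0.5 mg/mL final) and NADPH (0.5 mg/mL final) for 16 h at 37 C. Beta-lactamase activity was read by LiveBLAzer fluorescence after 2 h at room temperature.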

[7] = p53 small molecule agonists, cell-based qHTS assay with rat liver microsomes (AID 1963578)
Summary of the method: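 p53RE-bla cells were exposed to compounds together with rat liver microsomes (0.5 mg/mL final) and NADPH (0.5 mg/mL final) for 16 h at 37 C, then read by LiveBLAzer beta-lactamase fluorescence after 2 h at room temperature.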

[8] = p53 small molecule agonists, cell-based qHTS assay with human liver microsomes: qHTS cell viability counter screen (AID 1963579); note: nearly all actives have a fitted effect of over 45% in size
Summary of the method: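 p53RE-bla cells (4,000/well) were pre-incubated 5 h at 37 C, then given compounds in DMSO plus human liver microsomes (0.5 mg/mL final) and NADPH (0.5 mg/mL final) for 16 h at 37 C. Viability was read by CellTiter-Glo luminescence.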

[9] = p53 small molecule agonists, cell-based qHTS assay with rat liver microsomes: qHTS cell viability counter screen (AID 1963580); note: nearly all actives have a fitted effect of over 45% in size; note: potency is the fitted concentration of half-maximal effect
Summary of the method: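 In HCT-116 cells carrying a p53 response element-bla reporter, compounds were metabolically activated in situ by rat liver microsomes with NADPH over 16 h. Cell ATP content then served as the cytotoxicity measure.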

[10] = p53 small molecule agonists, cell-based qHTS assay: qHTS cell viability counter screen (AID 1963581); note: nearly all actives have a fitted effect of over 45% in size
Summary of the method: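 HCT-116 p53RE-bla cells, 4,000/well, plated 5 h before compound pin transfer; 16 h at 37 C; bla substrate 2 h RT; then CellTiter-Glo, 30 min RT, luminescence.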

[11] = p53 small molecule agonists, cell-based qHTS assay (AID 1963582; active = well fitted activation curve with a large enough effect in the signal ratio in the repeat runs, not every such curve was filed as active; the % refers to the signal ratio)
Summary of the method: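 Reporter line: p53RE-bla. Pre-incubation 5 h, 37 C, 5% CO2; compound (DMSO, pin tool) 16 h, 37 C; B/G FRET substrate 2 h RT; fluorescence intensity read.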

[12] = biological target: 5-hydroxytryptamine receptor 2A (Homo sapiens) (UniProt P28223); test: 5-hydroxytryptamine receptor 2A (HTR2A) small molecule antagonists, cell-based qHTS assay (AID 1963586); note: nearly all actives have a fitted effect of over 45% in size
5-hydroxytryptamine receptor 2A (Homo sapiens), sequence (P28223 whole entry, looked up): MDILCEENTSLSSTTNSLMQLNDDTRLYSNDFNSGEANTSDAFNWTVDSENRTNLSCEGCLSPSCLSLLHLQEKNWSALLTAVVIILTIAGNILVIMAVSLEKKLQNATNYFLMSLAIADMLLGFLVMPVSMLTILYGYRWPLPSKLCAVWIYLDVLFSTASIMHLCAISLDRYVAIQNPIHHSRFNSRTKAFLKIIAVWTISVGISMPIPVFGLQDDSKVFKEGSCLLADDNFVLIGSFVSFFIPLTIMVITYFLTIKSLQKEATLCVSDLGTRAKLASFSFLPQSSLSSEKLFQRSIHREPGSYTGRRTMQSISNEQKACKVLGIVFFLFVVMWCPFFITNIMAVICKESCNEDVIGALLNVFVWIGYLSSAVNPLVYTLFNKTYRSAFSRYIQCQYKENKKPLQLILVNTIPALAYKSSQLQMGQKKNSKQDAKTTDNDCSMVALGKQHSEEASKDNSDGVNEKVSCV
Summary of the method: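 Antagonist-mode intracellular calcium assay: DOI (4 nM) added after 5 min compound pre-incubation at room temperature to dye-loaded HTR2A-CHO cells. Fluorescence followed for 3 min, sampled every second.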

[13] = biological target: Muscarinic acetylcholine receptor M1 (Homo sapiens) (UniProt P11229); test: Cholinergic receptor muscarinic 1 (CHRM1) small molecule agonists, cell-based qHTS assay (AID 1963589); note: nearly all actives have a fitted effect of over 35% in size
Muscarinic acetylcholine receptor M1 (Homo sapiens), sequence (P11229 whole entry, looked up): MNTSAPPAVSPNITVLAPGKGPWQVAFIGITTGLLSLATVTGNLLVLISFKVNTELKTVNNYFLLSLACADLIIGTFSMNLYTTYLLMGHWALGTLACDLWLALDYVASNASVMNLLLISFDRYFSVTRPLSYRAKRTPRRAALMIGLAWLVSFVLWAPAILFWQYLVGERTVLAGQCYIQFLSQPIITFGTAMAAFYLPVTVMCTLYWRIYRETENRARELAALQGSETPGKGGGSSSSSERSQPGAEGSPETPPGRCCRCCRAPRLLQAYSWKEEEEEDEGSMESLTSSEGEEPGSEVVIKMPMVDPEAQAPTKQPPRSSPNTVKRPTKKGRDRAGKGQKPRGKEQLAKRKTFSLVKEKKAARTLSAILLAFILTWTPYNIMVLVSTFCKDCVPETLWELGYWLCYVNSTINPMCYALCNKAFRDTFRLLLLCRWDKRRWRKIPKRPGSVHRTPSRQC
Summary of the method: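 Human M1 in stable CHO line; 18 h plating, 1 h dye load 37 C; cpd added (agonist mode); Ca2+ fluorescence kinetic read, 1 s intervals; 15 conc, 3 runs.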

[14] = cAMP Responsive Elements (CRE) small molecule agonists, cell-based qHTS assay (AID 1963590)
Summary of the method: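 HEK 293T CRE-bla, 2,000 cells/well, 18 h preincubation 37 C/5% CO2; cpds (DMSO) pinned, 3 h; LiveBLAzer B/G FRET substrate, 2 h RT.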

[15] = cAMP Responsive Elements (CRE) small molecule antagonists, cell-based qHTS assay (AID 1963591; active = well fitted inhibition curve with a large enough effect in the signal ratio in the repeat runs, not every such curve was filed as active; the % refers to the signal ratio)
Summary of the method: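 Beta-lactamase reporter read by FRET substrate (LiveBLAzer B/G) after 2 h at room temperature. CRE-bla HEK293T cells had received compound plus 0.25 uM (final) NKH477 for 3 h at 37 °C.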

[16] = biological target: Beta-2 adrenergic receptor (Homo sapiens) (UniProt P07550); test: Adrenergic beta2 receptor (ADRB2) small molecule antagonists, cell-based qHTS assay (AID 1963592); note: series mostly up to about 92 µM; nearly all actives have a fitted effect of over 50% in size
Beta-2 adrenergic receptor (Homo sapiens), sequence (P07550 whole entry, looked up): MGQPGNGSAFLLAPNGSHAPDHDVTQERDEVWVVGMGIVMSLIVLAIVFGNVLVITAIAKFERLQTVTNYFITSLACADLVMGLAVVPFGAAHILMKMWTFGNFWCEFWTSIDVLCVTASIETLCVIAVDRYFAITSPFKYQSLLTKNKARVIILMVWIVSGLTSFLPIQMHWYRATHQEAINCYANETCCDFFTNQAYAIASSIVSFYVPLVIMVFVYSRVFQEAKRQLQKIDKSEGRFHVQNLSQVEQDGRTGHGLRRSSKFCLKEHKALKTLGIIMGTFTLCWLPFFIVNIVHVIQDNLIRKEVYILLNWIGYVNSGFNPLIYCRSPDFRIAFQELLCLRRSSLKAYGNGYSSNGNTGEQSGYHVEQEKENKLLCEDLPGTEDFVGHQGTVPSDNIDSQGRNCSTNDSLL
Summary of the method: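 Cells (CHO, stable ADRB2 overexpression) incubated 18-20hr at 37C; compounds added from DMSO; agonist mix (1nM isoproterenol, 100uM IBMX, 25uM Ro-20-1724) added; 0.5hr RT; d2-cAMP and anti-cAMP-cryptate added; 1hr RT; 665/615 nm read.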

[17] = biological target: Beta-2 adrenergic receptor (Homo sapiens) (UniProt P07550); test: Adrenergic beta2 receptor (ADRB2) small molecule agonists, cell-based qHTS assay (AID 1963593);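 note: CHO cells stably overexpressing human ADRB2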
Summary of the method: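 CHO cells stably over-expressing ADRB2 were plated overnight at 37C, then dosed with compounds plus a stimulation mix containing 100uM IBMX and 25uM Ro-20-1724 for 0.5hr at room temperature. cAMP was measured by HTRF competition, 1hr.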

[18] = biological target: D(2) dopamine receptor (Homo sapiens) (UniProt P14416); test: Dopamine D2 receptor (DRD2) small molecule agonists, cell-based qHTS assay (AID 1963594); note: nearly all actives have a fitted effect of over 35% in size
D(2) dopamine receptor (Homo sapiens), sequence (P14416 whole entry, looked up): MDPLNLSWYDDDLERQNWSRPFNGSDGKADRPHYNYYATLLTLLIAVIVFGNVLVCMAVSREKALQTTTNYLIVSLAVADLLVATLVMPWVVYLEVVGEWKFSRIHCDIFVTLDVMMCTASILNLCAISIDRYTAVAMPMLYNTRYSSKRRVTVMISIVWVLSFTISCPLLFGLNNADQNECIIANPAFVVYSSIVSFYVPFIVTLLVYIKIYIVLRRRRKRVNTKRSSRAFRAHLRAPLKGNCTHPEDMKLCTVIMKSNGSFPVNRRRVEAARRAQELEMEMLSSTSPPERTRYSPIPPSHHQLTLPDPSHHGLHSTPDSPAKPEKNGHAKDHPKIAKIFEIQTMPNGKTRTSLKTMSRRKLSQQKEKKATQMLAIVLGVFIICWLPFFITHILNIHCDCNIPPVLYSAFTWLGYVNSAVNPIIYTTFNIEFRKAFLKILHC
Summary of the method: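 HEK293 cells stably expressing DRD2 were cultured 24 h at 37 C, then given Ro20-1724 (0.1 mM final) and compounds for 10 min at room temperature. NKH477 (200nM) was then added for 30 min. cAMP was read by HTRF.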

[19] = biological target: 5-hydroxytryptamine receptor 2A (Homo sapiens) (UniProt P28223); test: 5-hydroxytryptamine receptor 2A (HTR2A) small molecule agonists, cell-based qHTS assay (AID 1963587); note: nearly all actives have a fitted effect of over 30% in size
Summary of the method: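 HTR2A-CHO cells, plated 18 h at 37 C/5% CO2, dye-loaded 1 h at 37 C; compounds in DMSO added by pin tool (agonist mode). Intracellular calcium flux read as kinetic fluorescence on FDSS over 2 min at 1 s intervals.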

[20] = biological target: D(2) dopamine receptor (Homo sapiens) (UniProt P14416); test: Dopamine D2 receptor (DRD2) small molecule antagonists, cell-based qHTS assay (AID 1963595; active = well fitted inhibition curve with a large enough effect in the signal ratio in the repeat runs, with a control signal flat; the % refers to the signal ratio)
Summary of the method: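 Cells were plated and grown for 24 h at 37 °C. Ro20-1724 (0.1 mM final) went in first, then compound for 10 min. NKH477 (200 nM) with quinpirole (12 nM) followed for 30 min at RT, then HTRF detection reagents for 1 h.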

Row | SMILES | Potency [1] | Potency [2] | Potency [3] | Potency [4] | Potency [5] | Potency [6] | Potency [7] | Potency [8] | Potency [9] | Potency [10] | Potency [11] | Potency [12] | Potency [13] | Potency [14] | Potency [15] | Potency [16] | Potency [17] | Potency [18] | Potency [19] | Potency [20]
1 | c1ccc(OCCOc2ccccc2)cc1 | inactive | inactive | inactive | inactive | inactive | inactive | inactive | inactive | inactive | inactive | inactive | inactive | inactive | inactive | inactive | inactive | inactive | inactive |  | 
2 | CC1(C)CC(N)CC(C)(CN)C1 (configuration not stated) | inactive | inactive | inactive | inactive | inactive | inactive | inactive | inactive | inactive | inactive | inactive | inactive | inactive | inactive | inactive |  |  | inactive | inactive | inactive
3 | CC(C)[N+](C)(CCOC(=O)C1c2ccccc2Oc2ccccc21)C(C)C | inactive | inactive | inactive | inactive | inactive | inactive | inactive | inactive | inactive | inactive | inactive | inactive | inactive | inactive | inactive | inactive | inactive | inactive |  | 
4 | CC1(C)C(=O)N(Cl)C(=O)N1Cl | inactive | inactive | inactive | inactive | inactive | inactive | inactive | inactive | inactive | inactive | inactive | inactive | inactive | inactive | inactive | inactive | inactive | inactive | inactive | inactive
5 | NS(=O)(=O)c1cc2c(cc1Cl)NC=NS2(=O)=O | inactive | inactive | inactive | inactive | inactive | inactive | inactive | inactive | inactive | inactive | inactive | inactive | inactive | inactive | inactive | inactive | inactive | inactive | inactive | inactive
6 | O=C(O)c1[nH]n(-c2ccc(S(=O)(=O)O)cc2)c(=O)c1N=Nc1ccc(S(=O)(=O)O)cc1 | 24.4 µM (active) and 45.4 µM (active) | inactive | inactive | inactive | inactive | inactive | inactive | inactive | inactive | inactive | inactive | inactive | inactive | inactive | inactive | inactive | inactive | inactive |  | 
7 | CC(=O)OC(C)(C)C1CC=C(C)CC1 (configuration not stated) | inactive | inactive | inactive | inactive | inactive | inactive | inactive | inactive | inactive | inactive | inactive | inactive | inactive | inactive | inactive | inactive | inactive | inactive |  | inactive
8 | C=C(C)C(=O)O[C@H]1C[C@@H]2CC[C@@]1(C)C2(C)C | 1.21 µM (active) and inactive | 963 nM (active) and inactive | inactive | inactive | inactive | inactive | inactive | inactive | 7.21 µM (active) and inactive | inactive | inactive | inactive | inactive | inactive | inactive | inactive | inactive | inactive |  | inactive
9 | C=C(C)C1CC=C(C)C(OC(C)=O)C1 (configuration not stated) | inactive | inactive | inactive | inactive | inactive | inactive | inactive | inactive | inactive | inactive | inactive |  | inactive | inactive | inactive | inactive | inactive | inactive | inactive | 
10 | O=C(O)Cn1c(=O)n(Cc2ccc(Br)cc2F)c(=O)c2ccc(Cl)cc21 | inactive | inactive | inactive | inactive | inactive | inactive | inactive | inactive | inactive | inactive | inactive | inactive | inactive | inactive | inactive | inactive | inactive | inactive | inactive | inactive
11 | Cc1cc(=O)[nH]c(=S)[nH]1 | inactive | inactive | inactive | inactive | inactive | inactive | inactive | inactive | inactive | inactive | inactive | inactive |  | inactive | inactive |  | inactive | inactive |  | inactive
12 | NCCOCCO | inactive | inactive | inactive | inactive | inactive | inactive | inactive | inactive | inactive | inactive | inactive | inactive | inactive | inactive | inactive | inactive |  | inactive | inactive | inactive
13 | CCCCOCCOCCOC(C)=O | inactive | inactive | inactive | inactive | inactive | inactive | inactive | inactive | inactive | inactive | inactive |  | inactive | inactive | inactive | inactive | inactive | inactive | inactive | 
